PubChem BioAssay (Tox21)
Inconclusive results are not listed. Where a call stands in place of a potency, no number is given. Unmarked numbers belong to inactive results. The source made the active and inactive calls. The call rests on the fitted dose curve; in most records, active means well fitted inhibition curve with a large enough effect in the repeat runs; inconclusive means weak or mixed curves; inactive means no such curve, though single readings can be large or run the other way.

The molecules below were run against Estrogen receptor (Homo sapiens) (UniProt P03372) (assay: qHTS assay to identify small molecule antagonists of the estrogen receptor alpha (ER-alpha) signaling pathway using the BG1 cell line in the presence of 0.1 nM 17-beta-estradiol (AID 1259244; further: nearly all actives have a fitted effect of over 50% in size)). Settings: VM7Luc4E2 (BG1) ERE-luciferase, antagonist mode, 0.1 nM E2, 22 h; series mostly up to 92.4 µM.
Sequence of Estrogen receptor (Homo sapiens) (P03372 whole entry, looked up): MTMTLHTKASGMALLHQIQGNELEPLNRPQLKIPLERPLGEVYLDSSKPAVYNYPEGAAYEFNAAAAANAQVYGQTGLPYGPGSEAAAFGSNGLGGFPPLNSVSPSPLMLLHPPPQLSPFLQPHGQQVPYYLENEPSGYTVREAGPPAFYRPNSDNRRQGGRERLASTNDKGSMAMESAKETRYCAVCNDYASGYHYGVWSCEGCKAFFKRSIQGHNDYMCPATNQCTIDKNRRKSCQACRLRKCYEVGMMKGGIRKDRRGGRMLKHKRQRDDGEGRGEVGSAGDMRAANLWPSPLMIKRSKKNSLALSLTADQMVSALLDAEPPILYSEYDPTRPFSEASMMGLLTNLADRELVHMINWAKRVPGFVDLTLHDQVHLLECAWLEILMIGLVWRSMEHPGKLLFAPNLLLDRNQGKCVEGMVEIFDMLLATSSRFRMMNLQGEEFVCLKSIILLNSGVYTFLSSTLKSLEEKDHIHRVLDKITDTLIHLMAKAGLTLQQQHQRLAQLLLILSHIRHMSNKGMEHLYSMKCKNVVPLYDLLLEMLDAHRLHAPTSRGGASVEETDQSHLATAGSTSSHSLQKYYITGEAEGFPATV
Text: National Center for Advancing Translational Sciences [NCATS]
NIH Chemical Genomics Center [NCGC]
U.S. Environmental Protection Agency [EPA]
National Institutes of Environmental Health Sciences [NIEHS]
National Toxicology Program [NTP]
U.S. Food and Drug Administration [FDA]
Estrogen receptor (ER), a member of the nuclear hormone receptor plays an important role in development, metabolic homeostasis and reproduction. Two subtypes of ER, ER-alpha and ER-beta, have similar expression patterns with some uniqueness in both types. Endocrine disrupting chemicals (EDCs) and their interactions with steroid hormone receptors like ER causes disruption of normal endocrine function. Therefore, it is important to understand the effect of environmental chemicals in ER signaling pathway. For identifying ER antagonists, VM7Luc4E2 cell line was used to screen against Tox21 compound libraries.
VM7Luc4E2 cell line (provided by Denison MS, University of California) endogenously express full-length ER-alpha and is stably transfected with a plasmid containing four estrogen responsive elements (ERE) upstream of a luciferase reporter gene. The current screening for identification of ER-alpha inhibitors against Tox21 compound libraries used lower concentration (0.1 nM) of 17beta-Estradiol as a stimulator.
Tox21 Assay Protocol Summary:
VM7Luc4E2 cells were cultured in phenol red free assay medium containing 10% charcoal stripped FBS for 5 days prior to the assay. The cells were dispensed at 4,000 cells/well in 4 uL of assay medium into white wall/solid-bottom 1536-well plates (Corning Life Sciences, Corning, NY) using a Multidrop Combi (ThermoFisher Scientific, Waltham, MA) dispenser. After the assay plates were incubated at 37C and 5% CO2 for 24 hr, 23 nL of compounds dissolved in DMSO, positive controls or DMSO only was transferred to the assay plates by a Pintool station (Kalypsys, San Diego, CA). The transfer of compounds was followed by the addition of 1 uL of 0.1 nM (final concentration) agonist (17beta-Estradiol)/assay medium using a Flying Reagent Dispenser (FRD, Aurora Discovery, San Diego, CA). The plates were incubated at 37C and 5% CO2 for 22 hr. For luciferase reporter gene assay, 4 uL of ONE-Glo reagent (Promega Corporation, Madison, WI) was added to each well using the FRD and after 30 min incubation at room temperature luminescence intensity was measured using ViewLux plate reader (PerkinElmer, Shelton, CT).
Potency means the concentration at half of the fitted maximal effect.

Row | Structure (SMILES) | Potency | activity change, negative = inhibition
1 | CC(=O)NCCCS(=O)(=O)O | inactive | 
2 | O=C(Cl)c1c(Cl)cccc1Cl | inactive | 
3 | CC(C)(C)c1ccc(S)cc1 | inactive | 
4 | NC(N)=N/N=C/c1c(Cl)cccc1Cl | inactive | 
5 | Cc1nc2ccccc2n1Cc1ccc(Cl)cc1 | 2.11 µM (active) | 
6 | Nc1cnn([C@@H]2O[C@H](CO)[C@@H](O)[C@H]2O)c(=O)n1 | inactive | 
7 | CCCCOC(O)CC (stereo not given) | inactive | 
8 | CC1=CCC(C(C)C)C=C1 (stereo not given) | inactive | 
9 | O=C(c1ccc(O)cc1)c1ccc(O)cc1 | inactive | 
10 | N=C(N=C(N)N)N1CCOCC1 | inactive | 
11 | Cc1ccc(C(=O)C(C)CN2CCCCC2)cc1 (stereo not given) | inactive | 
12 | O=C(CCN1CCN2CCCC2C1)N1c2ccccc2Sc2ccc(Cl)cc21 (stereo not given) |  | 3.86% [at 19 µM]
13 | CC(=O)O[C@@H]1C(=O)O[C@@H]2[C@H]1OC(=O)[C@@H]2OC(C)=O | inactive | 
14 | CC(=O)/C=C/C1C(C)=CCCC1(C)C (stereo not given) | inactive | 
15 | O=[N+]([O-])c1cccc(Cl)c1Cl | inactive | 
16 | CC[C@@H]1C[C@H](N(Cc2cc(C(F)(F)F)cc(C(F)(F)F)c2)C(C)=O)c2cc(C(F)(F)F)ccc2N1C(=O)OC(C)C | inactive | 
17 | CC(C)CCCC(C)CCO (stereo not given) | inactive | 
18 | CC/C(=C\C(=N/O)C(N)=O)C(C)[N+](=O)[O-] (stereo not given) | inactive | 
19 | CCN(CC)CCOC(=O)C1(c2ccccc2)CCCC1 | inactive | 
20 | CCCCCCCCCCCCCCC1CO1 (stereo not given) | inactive | 

Row | Structure (SMILES) | Potency | activity change, negative = inhibition
21 | O=c1[nH]cnc2ccccc12 | inactive | 
22 | CCCc1ccccc1 | inactive | 
23 | COCCCCCCCCOCCC[Si](C)(O[Si](C)(C)C)O[Si](C)(C)C | 17.2 µM (active) | 
24 | CC(C)NCC(O)COc1ccc(CC(N)=O)cc1 (stereo not given) | inactive | 
25 | CCOC(=S)SSC(=S)OCC | inactive | 
26 | CCCCCCCCCO | inactive | 
27 | CCCC(=O)OCC | inactive | 
28 | O=[N+]([O-])c1cc[n+]([O-])cc1 | 54.5 µM (active) | 
29 | CN1CCC(OC(c2ccccc2)c2ccccc2)CC1 | inactive | 
30 | O=C(O)Cc1sc(-c2ccccc2)nc1-c1ccc(Cl)cc1 | inactive | 
31 | CC(C)(C)c1cc(CCC(=O)OCC(COC(=O)CCc2cc(C(C)(C)C)c(O)c(C(C)(C)C)c2)(COC(=O)CCc2cc(C(C)(C)C)c(O)c(C(C)(C)C)c2)COC(=O)CCc2cc(C(C)(C)C)c(O)c(C(C)(C)C)c2)cc(C(C)(C)C)c1O | inactive | 
32 | FC(F)(F)C(F)(F)C(F)(F)C(F)(F)C(F)(F)C(F)(F)CCI | inactive | 
33 | Cc1ncsc1CCO | inactive | 
34 | COC(Cc1ccccc1)OC | inactive | 
35 | CCCCCCCCCCCCC(=O)O | inactive | 
36 | COCCO | inactive | 
37 | CCCOc1ccc2nc(NC(=O)OC)[nH]c2c1 | inactive | 
38 | Cc1cccc(C(C)(C)C)c1O | inactive | 
39 | CCOC(=O)CC(=O)c1cc(F)c(Cl)nc1Cl | inactive | 
40 | CC(=O)N(O)CCCCCNC(=O)CCC(=O)N(O)CCCCCNC(=O)CCC(=O)N(O)CCCCCN | inactive | 
